From PubChem BioAssay AID588453 (National Center for Advancing Translational Sciences (NCATS), 2011)
The whole screen tested about 390,000 compounds, of which about 4,000 (1%) were called active. Roughly 4% stayed inconclusive and do not appear here. Calls come from the whole dose curve; as a rule, active = well fitted inhibition curve with a large enough effect; inconclusive = small, poorly fitted or top-dose-only effect; inactive = no such curve, though single readings can be large or run the other way. What follows is part of a selection rich in actives, with near analogues and random picks from the rest.

Biological target: Thioredoxin reductase 1, cytoplasmic (Rattus norvegicus) (UniProt O89049)
Test: qHTS Assay for Inhibitors of Mammalian Selenoprotein Thioredoxin Reductase 1 (TrxR1): qHTS; note: nearly all actives have a fitted effect of over 65% in size
Details: recombinant rTrxR1, NADPH fluorescence consumption, selenite substrate; series mostly up to 114 µM; activity change, negative = inhibition: at the top concentration
From the text: The selenoprotein thioredoxin reductase (TrxR; EC 1.8.1.9) is a FAD containing homodimeric pyridine nucleotide-disulfide oxidoreductase with many cellular roles. Together with NADPH and its prime substrate thioredoxin (Trx), the enzyme forms the core of the Trx system. The mammalian Trx system exerts a wide spectrum of functions including redox regulation, antioxidant defense, regulation of transcription factors as well as support of cell growth and replication. Many of these functions involve the reduction of Trx, which may subsequently reduce a number of different substrates including ribonucleotide reductase, peroxiredoxins or NFkB. Mammalian TrxR itself also has a broad substrate specificity, reducing both protein and non-protein substrates, including low molecular weight compounds such as dehydroascorbate, lipoic acid, ubiquinone, and juglone. In addition, several drugs in clinical use for anticancer treatment are indeed known to target TrxR1.
This BioAssay is a validation of an NADPH fluorescence-based, dual-purpose qHTS rTrxR1 assay designed to find potential inhibitors and substrates of rTrxR1. For this particular BioAssay, actives are potential inhibitors. See related BioAssay for substrate data deposition.
NIH Molecular Libraries Probe Production Network [MLPCN]
NIH Chemical Genomics Center [NCGC]
Assay Provider: Elias Arner, Karolinska Institute
Assay protocol: 2 uL of reagents (buffer in column 4 as negative control and 90 nM rTrxR1 in columns 1-3 and 5-48) were dispensed into Greiner black solid-bottom 1,536-well assay plates, followed by 1 uL of NADPH (400 uM final concentration) to each well. The plates were centrifuged at 1000 rpm for 15 seconds and subsequently incubated for 5 min at room temperature (~22 deg C) to allow for rTrxR1 reduction. Compounds (23 nL) were then transferred via Kalypsys pin tool equipped with 1536-pin array (10 nL slotted pins, V&P Scientific, San Diego, CA). In addition, a duplicate 2-fold serial dilution of the control compounds auranofin, a known gold-based TrxR1 inhibitor, and juglone (5-hydroxy-1,4-naphthoquinone), a natural TrxR1 substrate, were pin-transferred to columns 2 and 3, respectively. After incubation for 15 min at room temperature (~22 deg C), 1 uL of selenite (400 uM final concentration) were dispensed to each well. The plate was immediately transferred to a ViewLux high-throughput CCD imager (PerkinElmer), wherein kinetic measurements of NADPH fluorescence (Ex 340 nm, Em 450 nm) were acquired (8 minute kinetic read, see Table 1). Read 1 was utilized to assess the capacity of a compound to serve as an rTrxR1 substrate, i.e. a decrease in NADPH fluorescence compared to the no-compound background is an indication of a substrate behavior for that particular compound. For inhibitory activity of a compound, delta values, computed as the difference in fluorescence intensity between the first and last reads of an 8-minute time kinetic window, were used. All reagents were diluted in an assay buffer consisting of 50 mM Tris-HCl, pH 7.5, 2 mM EDTA, and 0.01% Tween-20.
Throughout the screen, reagent bottle and all liquid lines were made light-tight to minimize reagent degradation. All screening operations were performed on a fully integrated robotic system (Kalypsys, San Diego, CA) containing one RX-130 and two RX-90 anthropomorphic robotic arms (Staubli, Duncan, SC). Library plates were screened starting from the lowest and proceeding to the highest concentration, and a 'double-pinning' step of the highest concentration was required to access higher concentrations of compounds. Vehicle-only plates, with DMSO being pin-transferred to the columns 5-48, were inserted uniformly at the beginning and the end of each library in order to monitor and record any shifts in the background, which can be affected by reagent dispensers or loss in enzyme activity over time. […]
% is set by controls: 0 for no effect and ±100 for the full control effect; potency is the fitted concentration of half-maximal effect.

Chain of Thioredoxin reductase 1, cytoplasmic (Rattus norvegicus) (O89049 whole entry, looked up): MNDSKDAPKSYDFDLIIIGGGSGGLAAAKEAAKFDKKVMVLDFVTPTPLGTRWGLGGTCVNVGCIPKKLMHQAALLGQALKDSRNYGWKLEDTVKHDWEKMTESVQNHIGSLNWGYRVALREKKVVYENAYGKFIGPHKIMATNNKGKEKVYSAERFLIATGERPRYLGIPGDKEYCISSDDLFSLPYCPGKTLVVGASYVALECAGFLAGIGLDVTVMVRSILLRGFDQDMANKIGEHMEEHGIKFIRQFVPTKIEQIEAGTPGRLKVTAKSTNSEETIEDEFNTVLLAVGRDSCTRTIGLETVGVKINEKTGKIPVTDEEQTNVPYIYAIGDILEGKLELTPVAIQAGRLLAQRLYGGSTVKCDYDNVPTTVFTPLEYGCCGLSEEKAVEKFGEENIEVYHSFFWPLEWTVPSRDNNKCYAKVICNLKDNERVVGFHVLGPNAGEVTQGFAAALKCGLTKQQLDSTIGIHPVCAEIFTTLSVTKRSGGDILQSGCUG

Potency, active:
Cc1ccc(/C=C/C(=O)Nc2ccc([N+](=O)[O-])c(NC(=O)/C=C/c3ccc(C)o3)c2)o1 25.1 µM
Cc1cc(C)cc(C(=O)NC2C(=O)N3C(C(=O)O)=C(CSc4nnc(C)s4)CSC23)c1 (stereo not drawn) 8.91 µM
O=C(CSc1nnc(-c2cccnc2)n1Cc1ccco1)c1ccc(Cl)c(Cl)c1 44.7 µM
C/C=C\C=C\C(=O)N1CC2(CC(c3cccc(NC(=O)/C(C)=C\C)c3)=NO2)C[C@H]1C(N)=O (stereo partly drawn) 50.1 µM
O=C(/C=C/c1ccc(Cl)cc1Cl)c1cccnc1 4.47 µM
COc1ccc(N2C(=O)CC(Sc3n[nH]c(-c4ccc(C)cc4)n3)C2=O)cc1 (stereo not drawn) 5.01 µM
CCOC(=O)CSc1nnc(-c2ccco2)n1C 22.4 µM
COc1ccc(Cc2nnc(SCC(=O)c3cccc([N+](=O)[O-])c3)n2C)cc1 79.4 µM
Nc1ccccc1SC(C[N+](=O)[O-])c1ccccc1 (stereo not drawn) 7.94 µM

Potency, inactive:
COc1ccc(OC)c(NC(=O)Cn2c(=O)n(Cc3ccccc3)c(=O)c3ccccc32)c1

Activity change, negative = inhibition, inactive:
CCOC(=O)c1ccc(NC(=O)C2CC(=O)NC(=Nc3ccc(C)c(C)c3)S2)cc1 (stereo not drawn) 3.72%
COc1ccc(NC(=O)CSc2nc3ncccc3[nH]2)c(OC)c1 6.36%
O=C(OCc1ccccc1F)c1ccc2c(c1)OCCO2 16.1%
CCn1c(CNc2ccc(OC)cc2)nnc1SCC(=O)c1ccc(OC)cc1 -11.4%
COc1ccccc1/C=C/C(=O)NC(=S)N1CCOCC1 18.3% [at 57.1 µM]
C=CCN1C(=O)C(O)(CC(=O)c2ccccn2)c2ccccc21 (stereo not drawn) -1.4% [at 57.1 µM]
OCC(O)C(O)C(O)C(O)C=Nc1ccc(/C=C/c2ccnc3ccccc23)cc1 (stereo not drawn) 18.2%
Cc1cccc(NC(=O)Cn2cc(S(=O)(=O)Cc3ccccc3Cl)c3ccccc32)c1 15.8%
Cc1cccc(-n2ccnc2SCC(=O)Nc2cccc3ccccc23)c1C 12.3% [at 57.1 µM]
Cc1cccc(-c2nnc(SC(C)C(=O)Nc3ccccc3)n2C)c1 (stereo not drawn) 6.51%
COc1ccccc1/C=C/C1=NC(=C\N(C)C)/C(=O)O1 9.66% [at 57.1 µM]
CCn1c(CNC(=O)c2ccco2)nnc1SCC(=O)Nc1cccc(F)c1 27.1%
CCS(=O)(=O)c1ncc(N(Cc2ccc(F)cc2)Cc2ccco2)c(C(=O)Nc2cc(C)ccc2C)n1 27.3%
Cc1cccc(N2CCN(C(=O)c3ccc4c(c3)CCN4S(=O)(=O)c3ccccc3)CC2)c1C 23.9%
COc1ccc(-c2nc(CS(=O)CC(=O)NCc3cccnc3)c(C)o2)cc1OC (stereo not drawn) -62%
CCc1ccccc1NC(=O)c1ccc2nc(CCc3ccccc3)oc2c1 34.5% [at 57.1 µM]
O=[N+]([O-])c1cccc(/C([O-])=C(/C(=S)Nc2ccccc2F)[n+]2ccccc2)c1 10.2% [at 57.1 µM]
Cc1ccc(-c2nc(=N)sn2Cc2ccccc2)cc1 -19.2%
Cc1ccc(C)c(Cn2c(CCCNC(=O)C3CCCCC3)nc3ccccc32)c1 2.37%
CC1CCN(C(=O)Cn2c(=O)n(-c3ccc(Cl)cc3)c(=O)c3c4c(sc32)CCC4)CC1 21%
CC1CCCN(Cc2c(O)ccc3c(=O)c(Oc4ccc(C(C)(C)C)cc4)c(C(F)(F)F)oc23)C1 (stereo not drawn) 7.62%
Cn1c(=O)oc2cc(S(=O)(=O)CCC(=O)NCCc3ccc(Cl)cc3)ccc21 4.76%
CCC(C)N(c1ccc(/C=C/c2ccnc3ccccc23)cc1)C(C)CC (stereo not drawn) -11.6%
O=S(=O)(c1cc(Cl)ccc1Cl)N1CCN(Cc2ccco2)CC1 -4.98%
CC(C)(C)C1CCC(NC(=O)c2cnn3c2NC(=C2CC2)C=C3C(F)F)CC1 (stereo not drawn) 26.5%
COc1cc2[nH]c(=S)n(CCN3CCCCC3C)c(=O)c2cc1OC (stereo not drawn) 7.7%
O=c1c(NCc2cccs2)nccn1-c1ccccc1 14.5% [at 57.1 µM]
COc1ccc(-n2c(SCC(=O)Nc3ccc(Cl)c(C)c3)nc3n[nH]c(C)c3c2=N)cc1 9.9% [at 57.1 µM]
COc1ccc(CC(=O)NCc2nnc(SCC(=O)Nc3nccs3)n2C)cc1 9.52%
CCOC(=O)c1[nH]c(C)c(CCC(=O)N2CCN(c3ccccc3)CC2)c1C 16% [at 57.1 µM]
COc1ccc(CCNC(=O)CCCn2c(=O)c3ccccc3n(Cc3ccc(F)cc3Cl)c2=O)cc1OC 13.4%
COc1ccc(CNC(=O)CC2Oc3ccc(C)cc3NC2=O)cc1 (stereo not drawn) 5.11%
O=C(NCCC1=CCCCC1)c1ccc2c(c1)N(Cc1ccccc1F)C(=O)c1ccccc1S2(=O)=O 41.9%
NS(=O)(=O)c1ccc(NC(=O)C(=O)Nc2ccc3nc4n(c(=O)c3c2)CCCCC4)cc1 10.6%
CCc1ccc(NC(=O)N2CCN(C(=O)c3nsc4ccccc34)CC2)cc1 12.5% [at 57.1 µM]
COC(=O)c1ccc(NC(=O)CCc2c(C)nc3c(c(C)nn3-c3ccc(C)cc3)c2C)cc1 -16%
O=C(O)CCS(=O)(=O)c1ccc(-c2ccccc2)cc1 -6.99%
CN(C)S(=O)(=O)c1ccc(C(=O)N(Cc2cccnc2)c2nc3c(F)cc(F)cc3s2)cc1 1.57% [at 57.1 µM]
